Among all 360,000 compounds or so, about 1,400 (0.39%) were called active. This excerpt belongs to a sample that is enriched for actives. Values without a mark were called inactive. Cut-off read from the data, not from the text of the source: active = inhibition above about 5% (passing the limit was not always enough); inactive = the rest.
The molecules below were run against Tyrosine-protein kinase ABL1 (Homo sapiens) + Ras and Rab interactor 1 (Homo sapiens) (UniProt P00519+Q13671) (assay: disruptors of human Abl and Rin1 association – biochemical, TR-FRET, primary screen (AID 588664)). Settings: TR-FRET Rin1/Abl binding, at 7.35 µM, hits give high values.
Chain of Tyrosine-protein kinase ABL1 (Homo sapiens) + Ras and Rab interactor 1 (Homo sapiens) (P00519 whole entry, looked up): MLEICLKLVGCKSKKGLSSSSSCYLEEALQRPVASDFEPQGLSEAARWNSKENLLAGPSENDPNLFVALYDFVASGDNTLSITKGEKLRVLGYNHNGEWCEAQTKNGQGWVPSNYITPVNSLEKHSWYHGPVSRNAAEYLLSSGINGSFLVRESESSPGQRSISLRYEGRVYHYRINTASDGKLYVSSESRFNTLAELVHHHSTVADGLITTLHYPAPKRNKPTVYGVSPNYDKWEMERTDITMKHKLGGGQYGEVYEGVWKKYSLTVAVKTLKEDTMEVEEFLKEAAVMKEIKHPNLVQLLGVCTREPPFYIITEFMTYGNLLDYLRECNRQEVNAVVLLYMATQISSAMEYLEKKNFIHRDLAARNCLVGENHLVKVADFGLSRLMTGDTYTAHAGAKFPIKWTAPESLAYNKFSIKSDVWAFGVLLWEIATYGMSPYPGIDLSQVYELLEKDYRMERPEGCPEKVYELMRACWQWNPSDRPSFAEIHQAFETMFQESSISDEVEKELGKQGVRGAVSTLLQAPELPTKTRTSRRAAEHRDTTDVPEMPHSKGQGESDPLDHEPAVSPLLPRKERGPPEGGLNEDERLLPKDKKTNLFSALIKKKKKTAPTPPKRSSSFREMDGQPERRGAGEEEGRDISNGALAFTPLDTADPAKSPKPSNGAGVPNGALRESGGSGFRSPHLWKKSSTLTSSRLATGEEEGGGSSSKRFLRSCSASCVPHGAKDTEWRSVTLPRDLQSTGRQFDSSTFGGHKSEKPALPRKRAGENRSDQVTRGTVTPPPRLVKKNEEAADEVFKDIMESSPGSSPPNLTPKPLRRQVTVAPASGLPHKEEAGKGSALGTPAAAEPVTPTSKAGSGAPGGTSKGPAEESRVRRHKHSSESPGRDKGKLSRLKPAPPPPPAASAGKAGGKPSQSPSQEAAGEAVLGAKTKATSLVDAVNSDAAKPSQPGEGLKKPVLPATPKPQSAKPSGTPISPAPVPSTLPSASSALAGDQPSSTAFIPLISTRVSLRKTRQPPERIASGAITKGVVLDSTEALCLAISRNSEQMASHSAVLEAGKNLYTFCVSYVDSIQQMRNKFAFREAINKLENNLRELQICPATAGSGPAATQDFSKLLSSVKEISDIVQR
Chain of Tyrosine-protein kinase ABL1 (Homo sapiens) + Ras and Rab interactor 1 (Homo sapiens) (Q13671 whole entry, looked up): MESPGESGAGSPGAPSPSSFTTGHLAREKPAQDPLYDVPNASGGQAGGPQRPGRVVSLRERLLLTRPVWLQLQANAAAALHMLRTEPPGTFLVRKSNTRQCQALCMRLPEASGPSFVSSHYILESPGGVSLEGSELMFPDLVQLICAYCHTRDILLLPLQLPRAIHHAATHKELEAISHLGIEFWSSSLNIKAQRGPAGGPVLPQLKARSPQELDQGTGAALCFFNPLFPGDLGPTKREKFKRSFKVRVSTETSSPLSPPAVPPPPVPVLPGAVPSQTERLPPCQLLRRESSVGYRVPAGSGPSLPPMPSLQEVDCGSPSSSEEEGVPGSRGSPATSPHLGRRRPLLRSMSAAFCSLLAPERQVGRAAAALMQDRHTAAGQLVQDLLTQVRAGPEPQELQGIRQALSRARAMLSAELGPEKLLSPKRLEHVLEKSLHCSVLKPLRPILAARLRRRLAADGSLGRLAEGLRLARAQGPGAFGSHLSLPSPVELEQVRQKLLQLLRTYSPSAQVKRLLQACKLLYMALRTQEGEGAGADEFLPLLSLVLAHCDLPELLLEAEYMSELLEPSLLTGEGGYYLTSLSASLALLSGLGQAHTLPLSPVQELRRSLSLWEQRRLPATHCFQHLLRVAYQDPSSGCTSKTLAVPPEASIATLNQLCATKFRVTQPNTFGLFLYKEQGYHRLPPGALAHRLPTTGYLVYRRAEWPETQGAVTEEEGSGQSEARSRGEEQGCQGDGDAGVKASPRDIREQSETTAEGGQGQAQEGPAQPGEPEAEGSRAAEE

| SMILES | inhibition |
| --- | --- |
| CCc1nnc(NS(=O)(=O)c2ccc(N=Cc3c(O)n(-c4ccccc4)c(=O)[nH]c3=O)cc2)s1 | 4.11% |
| COc1ccc(-n2nnnc2C(c2cccc3ccccc23)N2CCC(n3c(=O)[nH]c4ccccc43)CC2)cc1 (stereo not given) | 0.78% |
| O=c1[nH]c2ccccc2n1C1CCN(C(c2ccccc2)c2nnnn2Cc2ccccc2)CC1 (stereo not given) | -0.41% |
| COc1ccc2[nH]c3c(c2c1)CCN[C@H]3C | -0.17% |
| CSCCC(c1nnnn1C(C)(C)C)N1CCC(n2c(=O)[nH]c3ccccc32)CC1 (stereo not given) | 19.1% (active) |
